Shown are actives, neighbours in structure and some others; about 21% of the full set was active somewhere.
Pf growth 48h = P. falciparum growth inhibition at 48 hours (one generation); P. falciparum luciferase growth in erythrocytes, 48 h; Potency, µM (doses to about 28.7 µM), inactives show top-dose activity change, negative = inhibition, most hits filed as inhibitors; 5.9% of 310,000 active; AID 504832; also: potency is read from the fitted curve at half-maximal effect; % is scaled to controls: 0 for no effect and ±100 for the full control effect
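Luminescence readout; reporter = integrated firefly luciferase in P. falciparum. RBC culture at 2% hematocrit, 0.1% parasitemia final, 37 C/5% CO2; decreased signal taken as growth inhibition.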
SARS PLpro yeast = inhibitors of SARS-CoV papain-like protease in yeast; Potency, µM (highest dose often 32.9 µM), without a hit: at the highest dose activity, positive = growth rescue, hits mostly activators; 0.19% of 330,000 active; S. cerevisiae expressing SARS-CoV PLpro, growth rescue; calls by dose curve; also: potency is read from the fitted curve at half-maximal effect; 0% is about no effect; nearly all actives have a fitted effect of over 55% in size
NS1 inh = inhibitors of influenza NS1 protein function. 0.4% of 270,000 active. Potency, µM (highest dose often 46.1 µM), for inactives: top-dose activity, positive = more growth; calls by dose curve; also: potency is read from the fitted curve at half-maximal effect; actives are rising curves; nearly all actives have a fitted effect of over 50% in size
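OD600 was taken as the measure of yeast growth restored by compound in an NS1-expressing S. cerevisiae strain. Cells had been washed out of glucose medium and diluted 1:100 into galactose -URA medium, pH 6.0.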
Pf growth 96h = P. falciparum growth inhibition at 96 hours; P. falciparum luciferase reporter growth, 96 h; 6.9% of 320,000 active; Potency, µM (highest dose often 28.7 µM), for the others: at the highest dose activity change, negative = inhibition, actives largely listed as inhibitors; AID 504834; also: potency is read from the fitted curve at half-maximal effect; % is scaled to controls: 0 for no effect and ±100 for the full control effect
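P. falciparum expressing integrated firefly luciferase grown in erythrocytes (2% hematocrit, 0.05% parasitemia final) with compounds for 96 hours at 37 C, 5% CO2. Growth inhibition read as loss of luminescence after adding luciferase detection reagent.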
CHX counter = counter-screen for Shiga toxin inhibitors: cycloheximide protein synthesis inhibition; cell reporter, cycloheximide protein synthesis inhibition counterscreen; max response, %; AID 2314; 12% of 300,000 active; in the data active = max response mostly above about 13%, no sharp cut-off; inactive = mostly below about 14%; also: read at 38.3 µM for the half of the compounds with a filed dose; 0% is about no effect
Shiga inhibitor = blocks Shiga toxin action in Vero cells; Vero cells, Shiga toxin protein synthesis inhibition reporter; inhibition, % at 38.7 µM; 9.2% of 290,000 active; in the data active = inhibition mostly above about 28%, no sharp cut-off; inactive = mostly below about 43%; also: 0% is about no effect
* = called active by the depositor; ? = inconclusive; . = no result shown; [ ] = dose if it differs, or a comment. Unless noted, calls follow the shape of the dose curve; as a rule, active = well fitted inhibition curve with a large enough effect; inconclusive = small, poorly fitted or top-dose-only effect, or another doubt; inactive = no such curve, though single readings can be large or run the other way.

SMILES	Pf growth 48h	SARS PLpro yeast	NS1 inh	Pf growth 96h	CHX counter	Shiga inhibitor
FC(F)(F)Oc1ccc(NC2=NCCCS2)cc1	27%	-2%	3%	-14%	33*	39*
CCOc1cc(N2CCOCC2)c(OCC)cc1NC(=O)CSc1nnc(N)s1	.	2%	.	.	.	.
COc1ccc(-c2csc(NC(=O)c3ccccc3F)n2)cc1	-9%	4%	-19%	?	15*	.
Cc1sc(NC(=O)c2ccco2)c(C(c2cccnc2)N2CCN(c3ccc(F)cc3)CC2)c1C (stereo not given)	2.1µM*	-17%	-68%	?	-2	11
Cc1cccc(OCCN2C(=O)c3ccccc3C2=O)c1	61%	-3%	-10%	12%	49*	89*
O=C(NCc1ccccn1)c1ccc(S(=O)(=O)Nc2ccccc2F)cc1	?	7%	9%	?	10	-13
COc1ccccc1C(=O)NC(CCSC)C(=O)NCC(c1cccs1)N1CCOCC1 (stereo not given)	?	2%	.	-3%	.	.
NC1=NC2(CCCCC2)N(c2cccc(Cl)c2)C(N)=N1	.	1%	2%	?	13	3
O=C(OCc1cccnc1)C1=Cc2ccccc2OC1	7%	-1%	-7%	11%	23	40*
Cc1ccc(Cn2c(Sc3ncccn3)nc3c2c(=O)[nH]c(=O)n3C)cc1	-9%	-1%	8%	-8%[5.75 µM]	-1	-11
O=C(CNC(=O)c1ccc(Cl)cc1Cl)OCc1nc2ccccc2s1	9%	-13%	-17%	53%	2	70
Cc1nnsc1C(=O)N/N=C/c1c(F)cccc1Cl	8%	0%	.	19%	7	-16
CCS(=O)(=O)c1ccc2oc(SCC(=O)Nc3ccc(OC)c(OC)c3)nc2c1	-12%	-3%	.	-41%	3	2
COc1ccc(C)cc1NC(=O)CSc1nnc(-c2ccco2)n1Cc1ccco1	-19%	0%	-35%	10µM*	13	17
CC(/C=C1\SC(=S)N(CCCC(=O)Nc2ccc(C(=O)O)cc2)C1=O)=C\c1ccccc1	?	-23%	15%	?	1	15
CC(C)n1nccc1N(Cc1ccc(Cl)cc1)S(=O)(=O)c1ccccc1	?	-13%	-72%	?	-6	-6
CCc1ccc(NC(=S)N2CCCC(C(F)(F)F)C2)cc1 (stereo not given)	31%	19%	.	66%	16*	40
COc1ccc2nc(NC(=O)C3CCN(C(=O)c4ccc(F)cc4)CC3)sc2c1	?	?	8%	9.3µM*	9	24
CC(=O)Nc1nc(-c2ccc3c(c2)CC(C)N3C(=O)C2CC2)c(C)s1 (stereo not given)	-14%	1%	1%	-11%	20*	65*
CC(=O)Nc1ccc(C2=NN(c3ccccc3)C(c3ccccc3)C2)cc1 (stereo not given)	9.3µM*	-5%	3%	12µM*	43*	47*
Cc1ccc(NC(=O)CSc2ncc(-c3ccccc3)n2C(=O)c2ccccc2)cc1	28%	-11%	-13%	?	28*	100*
O=C(c1cc(-c2ccc3c(c2)OCO3)on1)N1CCCCC1	202%	-8%	-8%	13µM*	25*	55*
Cc1ccc(SCCC(=O)NCCSCc2ccccc2C)cc1	40%	-25%	-133%	?	6	-5
CCn1c(NCc2cc(OC)c(OC)c(OC)c2)nc2ccccc21	-5%	18%	12%	0.23µM*	-8	-3
COc1cc(/C=C(\C#N)c2ccccn2)cc(OC)c1O	-11%	-2%	-37%	-28%	17	3
SMILES	Pf growth 48h	SARS PLpro yeast	NS1 inh	Pf growth 96h	CHX counter	Shiga inhibitor
CC(C)(C)n1nc(-c2ccc(Cl)cc2)c2c(N)ncnc21	12µM*	-25%	-81%	3.7µM*	-2	-17
COc1ccc(CN2CCC(=O)N([C@H](CO)CC(C)C)CC2)cc1	9%	10%	-5%	37%	-3	-2
CCCC(=O)N1CCN(c2ccc(NC(=O)c3cccs3)cc2Cl)CC1	?	-1%	-4%	126%	1	-12
CCOc1ccc(NC(=O)C2CCCN(S(=O)(=O)c3ccc4c(c3)CC(C)N4C(C)=O)C2)cc1 (stereo not given)	?	0%	-6%	?	-3	7
CCOc1ccc2nc(/N=C/c3c(C)[nH]n(-c4ccccc4)c3=O)sc2c1	100%	-47%	-17%	-3%	30*	61*
O=C(Oc1cc(=O)oc2ccccc12)c1cccnc1Cl	1%	7%	-1%	-5%	10	14
c1ccc(CN2CCc3nc4ccccc4cc3C2)cc1	97%	15%	-35%	156%	26*	59*
Cc1nc2ccc(NC(=O)c3ccc(Br)o3)cc2s1	89%	-5%	.	162%	36*	66*
COC(=O)C/C=N/N=C1/NC(=O)/C(=C/C(=O)O)S1	?	1%	-1%	9.3µM*	-1	28
O=C(O)CN1C(=O)/C(=C\C(Br)=C\c2ccccc2)SC1=S	?	0%	-43%	3%	-2	22
Cc1cccc(C)c1-n1c(C)nn(CC#N)c1=O	14%	1%	-1%	-34%[5.75 µM]	-3	-7
COc1ccc(C(CCO)NC(=O)c2cccs2)cc1OC (stereo not given)	61%	-2%	2%	?	-3	-12
COc1ccc(C2CN=NC23CCc2ccccc2C3=O)cc1 (stereo not given)	13µM*	-1%	0%	?	16	20
COc1cc(/C=C(\C#N)C(=O)Nc2cccnc2)ccc1OC(C)C	16%	2%	11%	-18%	-3	-7
CC(=O)N[C@@H](C)c1nc2ccccc2n1CCCN1CCN(c2nc(-c3ccc(C)cc3)cs2)CC1	?	3%	4%	?	1	17
CCOc1ccc(C(=O)OC2CC3CCC(C2)N3C)cc1 (stereo not given)	35%	-1%	1%	?	22*	27
COc1ccc(-c2csc3ncnc(N4CCN(c5ccc(OC)cc5)CC4)c23)cc1	?	-2%	-24%	13µM*	1	-4
COc1ccccc1CN1C[C@@H]2C[C@@H](C3=Cc4cc(Cl)ccc4OC3)N3CCC[C@@]23C1=O	?	0%	16%	13µM*	-2	3
CCOC(=O)[C@H]1[C@H]2COc3cc(OC)ccc3[C@@H]2N2C(=O)CN(CC3CCCO3)C(=O)[C@@]12C (stereo not given in full)	33%	-1%	.	1%	.	.
CC(NC(=O)c1cnc2ccccc2n1)c1ccccc1 (stereo not given)	?	-2%	-3%	-28%	23*	41
C[C@H]1CC[C@H]2C(=O)N[C@H](Cc3ccccc3)C(=O)N2[C@@H]1c1ccccc1	8%	9%	-11%	-72%	-1	-20
O=C1N=C(N2CCN(c3ccccc3)CC2)SC1Cc1ccccc1 (stereo not given)	-16%	-14%	-7%	?	14*	32
S=C(Nc1ccc(Cl)cc1Cl)N1CCOCC1	1%	3%	16%	-22%	-1	-11
